# HSF1 activator – increases HSF-1 driven luciferase reporter signal; NIH3T3-HGL HSF-1 luciferase reporter, MG132, 8 h; 100% = twice DMSO control signal; activation, % at 9 µM; 300,000 compounds, 1.7% hits; AID 504408;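 active = mean replicate activation of at least 50% with a set share of replicates each reaching 50%; inconclusive = only one of those two conditions met; inactive = mean below 50% and too few replicates reaching it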;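 also: 0% = median of the neutral control wells and 100% = twice that signal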
# esBAF inh – inhibitors of esBAF chromatin remodeling in mouse ES cells; Bmi1-luciferase knock-in reporter, 24 h; 100% = twice the neutral-well signal; reporter increase, % at 12.5 µM; 350,000 compounds, 2% hits; AID 602393; in the data active = activation above about 40%; inconclusive = no clear call, values can overlap the other calls;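 also: 0% = median of the plate's neutral control wells and 100% = double that signal; a rise in the Bmi1 reporter signal indicates esBAF inhibition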
# Wnt bcat act – activators of Wnt/beta-catenin signaling; Wnt/beta-catenin reporter cell assay, activator, plate reader; activation, % at 9.35 µM; 300,000 compounds, 1.2% hits; AID 743398; in the data active = activation above about 30%, passing the limit was not always enough; inconclusive = no clear call, values can overlap the other calls;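 also: 0% = neutral control wells and 100% = positive control wells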
# HSF1 inh – HSF1 inhibition. 300,000 compounds, 0.77% hits. activity change, negative = inhibition, % at 7.5 µM (by protocol). NIH3T3-HGL HSE-luciferase, MG132-induced, luminescence 8 h; hits give low values;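 active = more than half of replicate wells show activity change below -50%, luminescence cut by over half; inconclusive = some wells, but at most half, below -50%; inactive = no replicate well below -50%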;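 also: luciferase reports HSF-1 transcriptional activity via heat shock element; 0% = median of DMSO wells and -100% = zero luminescence signal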
# MITF act – activators of MITF-driven TRPM1 promoter activity in SK-MEL-5 cells | AID 588334 | SK-MEL-5 TRPM1-promoter luciferase, 24 h; % of positive control, neutral wells = 0 | activation, % at 12.5 µM | 300,000 compounds, 0.75% hits;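 active = mean activation of at least 80% with every replicate also reaching 80%; inconclusive = mean reaches 80% but some replicate falls short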;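 also: 0% = neutral control wells and 100% = parthenolide positive control wells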
# Active calls of the source: *; ? = inconclusive; nt = not tested or not shown. A selection: hits, their analogues and other compounds. The true share with any hit is near 3.9%.
SMILES,HSF1 activator,esBAF inh,Wnt bcat act,HSF1 inh,MITF act
CCC(=O)Nc1sc2c(c1C#N)CCC2,-2,nt,-1,-1,-20
CCOc1cccc(C(=O)Nc2cccc(C(C)=O)c2)c1,45,-9,15,42,10
COc1ccc(S(=O)(=O)N(C)C[C@H]2Oc3ccc(NC(=O)Cc4cn(C)c5ccccc45)cc3CC(=O)N([C@@H](C)CO)C[C@H]2C)cc1,nt,4,nt,nt,nt
O=C(CSc1nnc(-c2ccc(F)cc2)o1)NC1CCCCC1,-13,nt,29,-6,5
O=C(Nc1nccs1)c1ccc(COc2ccccc2Br)o1,43,50*,nt,35,61
CC(=O)Nc1cc2nn(-c3ccccc3)nc2cc1Cl,46,nt,55*,32,30
CC1C(O)=C(c2nc3ccccc3[nH]2)C(=N)N1c1ccccc1 (stereo unspecified),12,48*,nt,12,30
CC(=O)NNc1ncnc2ccccc12,nt,-8,0,nt,-25
CCN(CC)CCCN(C(=O)c1ccco1)c1nc(-c2ccc(C)cc2)cs1,-76,-10,0,-69*,1
O=[N+]([O-])c1cccnc1Oc1ccc(OCc2ccccc2)cc1,32,?,9,14,65
C[C@H](CO)N1C[C@H](C)[C@@H](CN(C)C(=O)Nc2ccc(C(F)(F)F)cc2)Oc2ncc(C3=CCCC3)cc2C1=O,nt,2,nt,nt,nt
C[C@@H]1CN([C@@H](C)CO)C(=O)c2cc(Br)cnc2O[C@@H]1CN(C)C(=O)NC1CCCC1,nt,1,nt,nt,nt
C[C@@H]1CN([C@@H](C)CO)S(=O)(=O)c2ccc(C#Cc3ccncc3)cc2O[C@H]1CN(C)C(=O)C1CCOCC1,nt,2,nt,nt,nt
Cc1cc(=O)oc2c(C(=O)/C=C\c3cccs3)c(O)ccc12,61*,nt,nt,34,12
C[C@H](CO)N1C[C@H](C)[C@H](CN(C)C(=O)c2cccc(F)c2)Oc2ncc(-c3ccccc3)cc2C1=O,nt,-6,nt,nt,nt
COC(=O)c1sccc1NC(=O)Nc1cccc(F)c1,77*,nt,-3,33,8
CCc1ccc(OC(C)C(=O)N(Cc2ccco2)C2CCS(=O)(=O)C2)cc1 (stereo unspecified),-86,-1,-1,-83*,nt
Cc1nn2c(-c3ccccc3)nnc2c2ccccc12,nt,52*,nt,nt,nt
OC1CCN(Cc2cccc(Oc3ccccc3)c2)CC1,-62,-4,-3,-51*,5
COCCn1c(SCC(=O)NC(=O)Cc2ccccc2)nc2ccccc2c1=O,nt,-4,-1,nt,1
c1ccc(-n2cc(CN3CCC(N4CCOCC4)CC3)c(-c3ccc4c(c3)OCO4)n2)cc1,-3,-5,0,-4,15
CCOC(=O)c1c(C)c(C(=O)Nc2ccc(N(C)C)cc2)c(C)n1CC,2,47*,-3,2,-21
COc1ccc(Nc2nc3ccc(OC)cc3s2)cc1,21,nt,28,19,91*
O=C(Nc1ccc(Cl)cc1)c1cccs1,31,52*,26,18,58
O=C(COc1ccc(Br)cc1CO)Nc1ccccc1F,13,33,2,7,102*
SMILES,HSF1 activator,esBAF inh,Wnt bcat act,HSF1 inh,MITF act
C/C(=N\Nc1cccc2cccnc12)c1ccc[nH]1,63*,47*,42*,36,48
COc1cc2cc(C(=O)Nc3ccc4c(c3)OCCO4)[nH]c2cc1OC,-74,-39,-7,-72*,-12
N/C(=N\c1nc2ccccc2o1)NC(=O)c1ccccc1Br,16,80*,7,10,85*
Cc1noc(C)c1NC(=O)Nc1ccc2c(c1)C(=O)N([C@H](C)CO)C[C@H](C)[C@@H](CN(C)C)OCCCC[C@H](C)O2,nt,-3,nt,nt,nt
O=C(NCC1CCCCC1)[C@@H]1[C@@H](CO)[C@@H]2Cn3c(ccc(C4=CCCC4)c3=O)[C@H]1N2,nt,0,nt,nt,nt
Cc1ccc(C(C[N+](=O)[O-])c2c(C)[nH]n(-c3ccccc3)c2=O)cc1 (stereo unspecified),-23,nt,-2,-19,1
COc1ccc(NC(=O)CSc2nnc3ccc(-c4ccncc4)nn23)cc1OC,-80,-4,0,-75*,-1
Cc1csc(NC(=O)/C=C/c2ccco2)n1,57*,nt,nt,24,50
O=c1c2ccccc2oc2c1ccc1ccccc12,nt,72*,nt,nt,90*
Cc1nn(Cc2ccc(Cl)c(Cl)c2)c(C)c1NC(=O)c1cc(-c2ccco2)on1,47,-13,-5,17,-21
O=C(Nc1ccccc1)Nc1nnc(-c2cccs2)s1,nt,nt,29,nt,73
c1ccc(SCCOCCN2CCOCC2)cc1,64*,10,1,25,nt
COc1ccc(C2CC(c3cccs3)=NN2S(C)(=O)=O)cc1 (stereo unspecified),6,?,24,1,44
CC(C)NC(=O)N(C)C[C@@H]1Oc2ncc(-c3ccc(F)cc3)cc2C(=O)N([C@H](C)CO)C[C@@H]1C,nt,-1,nt,nt,nt
CCC(CO)Nc1ccn2nc(-c3ccccc3)cc2n1 (stereo unspecified),nt,69*,-2,nt,nt
COc1ccccc1C(=O)Nc1nc2ccccc2s1,-90,-84,-8,-88*,nt
C[C@H]1CN([C@@H](C)CO)C(=O)c2cc(NS(C)(=O)=O)ccc2O[C@@H]1CN(C)Cc1ccc(C(=O)O)cc1,nt,-3,nt,nt,nt
CC(=O)c1c(C)[nH]c(C(=O)OCC(=O)c2c[nH]c3ccccc23)c1C,nt,53*,17,nt,6
O=C(Nc1cnc2ccccc2c1)N1CCCCC1,20,nt,nt,8,94*
O=C(N/N=C/c1cccc(F)c1)c1ccc(Cl)cc1,17,69*,13,19,96*
COc1ccc(-c2noc(N3CCC(C(=O)NCCCN4CC(C)CC(C)C4)CC3)n2)cc1 (stereo unspecified),-82,-3,-2,-77*,-1
C[C@@H]1CN([C@H](C)CO)C(=O)Cc2cc(NC(=O)C3CC3)ccc2O[C@H]1CN(C)Cc1ccc(C(=O)O)cc1,nt,7,nt,nt,nt
O=C(Nc1ccc2[nH]ccc2c1)c1cccs1,58*,8,12,20,106*
C#CCN(C(=O)c1ccc(OC2CCN(Cc3ccccn3)CC2)cc1)C1CCCCC1,-8,-3,-2,-4,5
CC(=O)N1CCN(C(=O)c2ccc(-c3ccccc3Cl)o2)CC1,nt,47*,25,nt,65
SMILES,HSF1 activator,esBAF inh,Wnt bcat act,HSF1 inh,MITF act
Cn1c(SCc2nc3ccccc3s2)nnc1-c1cccs1,47,?,nt,31,21
COCC#Cc1cnc2c(c1)C(=O)N([C@H](C)CO)C[C@@H](C)[C@H](CN(C)C(=O)c1ccc(F)cc1)O2,nt,3,nt,nt,nt
CC(C)CC#Cc1ccc2c(c1)O[C@@H](CN(C)S(=O)(=O)c1cccc(F)c1)[C@@H](C)CN([C@H](C)CO)S2(=O)=O,nt,1,nt,nt,nt
O=C(CC1CCCC1)Nc1ccc(Br)cc1,35,67*,18,23,?
Oc1ccc2ccccc2c1C=Nc1ccccc1-c1nc2ccccc2[nH]1,59*,nt,nt,27,19
NC(=O)COC(=O)c1ccccc1Nc1ccc(SC(F)F)cc1,9,nt,2,4,6
CSc1cccc(CNC(=O)C2CCC(=O)N(CCc3ccccc3)C2)c1 (stereo unspecified),nt,20,46*,nt,nt

# Screens: PubChem BioAssay, Broad Institute
